Test results as given in PubChem BioAssay AID1159580 (chemical genetic matrix, 2015).
“And” between values parts separate entries of the source, which are not always exact repeats. Identical values can stand only once. About 2,000 (36%) of roughly 5,500 compounds were called active. About 18% were inconclusive and are not listed. No stated cut-off is given here; in the data, active means normalized growth mostly below about 0.91 (no sharp cut-off); inconclusive means no clear call, values can overlap the other calls; inactive means mostly above about 0.92. The list shows a part of the results.

Assay: chemical genetic growth profiling, strain panel (AID 1159580);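 further: tested at 20 µM; growth read once vehicle control cultures reached saturation at 30 °C; 1 = growth at the plate median or of vehicle wells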
Conditions: S. cerevisiae deletion strains, growth OD

Measured: normalized growth

C=CCSCC1Nc2cc(Cl)c(S(N)(=O)=O)cc2S(=O)(=O)N1 (configuration not stated)
inactive: locus YAL013W, strain DEP1, stronger effect = lower value 1.01 | locus YAL021C, strain ccr4, stronger effect = lower value 0.994 | locus YAL026C, strain drs2, stronger effect = lower value 1.01 | locus YAL030W, strain snc1, stronger effect = lower value 1 | locus YBL061C, strain skt5, stronger effect = lower value 1 | locus YBR009C, strain hhf1, stronger effect = lower value 0.995 | locus YBR021W, strain FUR4, stronger effect = lower value 0.991 | locus YBR023C, strain chs3, stronger effect = lower value 1 | locus YBR171W, strain sec66, stronger effect = lower value 1.01 | locus YBR229C, strain ROT2, stronger effect = lower value 1.01 | locus YBR231C, strain swc5, stronger effect = lower value 0.985 | locus YBR279W, strain paf1, stronger effect = lower value 1 | locus YCL011C, strain gbp2, stronger effect = lower value 1 | locus YCL016C, strain dcc1, stronger effect = lower value 0.993 | locus YCL029C, strain bik1, stronger effect = lower value 1.02 | locus YCL061C, strain MRC1, stronger effect = lower value 1 | locus YCL069W, strain vba3, stronger effect = lower value 0.999 | locus YCR088W, strain abp1, stronger effect = lower value 1 | locus YDL005C, strain med2, stronger effect = lower value 0.997 | locus YDL035C, strain GPR1, stronger effect = lower value 1.01 | locus YDL040C, strain nat1, stronger effect = lower value 1 | locus YDL074C, strain BRE1, stronger effect = lower value 1.01 | locus YDL101C, strain DUN1, stronger effect = lower value 1.01 | locus YDL134C, strain PPH21, stronger effect = lower value 1.01 | locus YDL185W, strain tfp1, stronger effect = lower value 1.02 | locus YDL192W, strain arf1, stronger effect = lower value 1.02 | locus YDR001C, strain nth1, stronger effect = lower value 1 | locus YDR069C, strain doa4, stronger effect = lower value 0.997 | locus YDR101C, strain arx1, stronger effect = lower value 1.01 | locus YDR137W, strain rgp1, stronger effect = lower value 1 | locus YDR150W, strain NUM1, stronger effect = lower value 1.01 | locus YDR159W, strain sac3, stronger effect = lower value 0.981 | locus YDR162C, strain NBP2, stronger effect = lower value 1.02 | locus YDR195W, strain ref2 1 | locus YDR297W, strain sur2, stronger effect = lower value 1 | locus YDR318W, strain mcm21, stronger effect = lower value 1.02 | locus YDR334W, strain swr1, stronger effect = lower value 1 | locus YDR335W, strain msn5, stronger effect = lower value 1.01 | locus YDR388W, stronger effect = lower value 1.02 | locus YDR392W, strain spt3, stronger effect = lower value 0.939 | locus YDR502C, strain sam2, stronger effect = lower value 1.03 | locus YEL003W, strain gim4, stronger effect = lower value 1 | locus YEL037C, strain rad23, stronger effect = lower value 1 | locus YEL061C, strain CIN8 (second series), stronger effect = lower value 0.997 | locus YEL061C, strain CIN8, stronger effect = lower value 1 | locus YER015W, strain faa2, stronger effect = lower value 1 | locus YER016W, strain bim1, stronger effect = lower value 1 | locus YER110C, stronger effect = lower value 1.03 | locus YER111C, strain swi4, stronger effect = lower value 1 | locus YER155C, strain BEM2 (second series), stronger effect = lower value 1 | locus YER155C, strain BEM2, stronger effect = lower value 1 | locus YER167W, strain BCK2, stronger effect = lower value 1 | locus YFR010W, strain ubp6, stronger effect = lower value 1.01 | locus YGL078C, strain dbp3, stronger effect = lower value 1.03 | locus YGL086W, strain mad1, stronger effect = lower value 1.01 | locus YGL167C, strain pmr1, stronger effect = lower value 1 | locus YGL173C, strain kem1, stronger effect = lower value 1 | locus YGL227W, strain vid30, stronger effect = lower value 0.99 | locus YGL240W, strain doc1, stronger effect = lower value 0.992 | locus YGL248W, strain PDE1, stronger effect = lower value 1.01 | locus YGL253W, strain hxk2, stronger effect = lower value 0.992 | locus YGR078C, strain PAC10, stronger effect = lower value 1 | locus YGR135W, strain pre9, stronger effect = lower value 1.01 | locus YGR229C, strain SMI1, stronger effect = lower value 1.01 | locus YGR252W, strain gcn5, stronger effect = lower value 1.06 | locus YHR013C, strain ard1, stronger effect = lower value 0.988 | locus YHR027C, strain rpn1, stronger effect = lower value 1.01 | locus YHR030C, strain SLT2, stronger effect = lower value 1 and 1.06 | locus YHR079C, strain IRE1 (second series), stronger effect = lower value 1.02 | locus YHR079C, strain IRE1, stronger effect = lower value 1.06 | locus YHR094C, strain hxt1, stronger effect = lower value 1.02 | locus YHR129C, strain ARP1, stronger effect = lower value 1.02 | locus YHR142W, strain chs7, stronger effect = lower value 0.988 | locus YHR200W, strain rpn10, stronger effect = lower value 1.03 | locus YIL066C, strain RNR3, stronger effect = lower value 1 | locus YIL073C, strain SPO22, stronger effect = lower value 1.08 | locus YIL125W, strain kgd1, stronger effect = lower value 1.02 | locus YIR030C, strain dcg1, stronger effect = lower value 1.03 | locus YJL092W, strain hpr5, stronger effect = lower value 0.995 | locus YJL095W, strain BCK1 (second series), stronger effect = lower value 0.994 | locus YJL095W, strain BCK1, stronger effect = lower value 1 and 1.06 | locus YJL115W, strain asf1, stronger effect = lower value 1 | locus YJL129C, strain trk1, stronger effect = lower value 0.989 | locus YJL134W, strain LCB3, stronger effect = lower value 1.01 | locus YJL154C, strain vps35, stronger effect = lower value 0.999 | locus YJL164C, strain tpk1, stronger effect = lower value 1.01 | locus YJL166W, strain qcr8, stronger effect = lower value 0.998 | locus YJL168C, strain set2, stronger effect = lower value 1.03 | locus YJL187C, strain SWE1 (second series), stronger effect = lower value 1.01 | locus YJL187C, strain SWE1, stronger effect = lower value 1 | locus YJR043C, strain POL32, stronger effect = lower value 1 | locus YJR066W, strain TOR1, stronger effect = lower value 0.991
